A selection: hits, their analogues and other compounds. The true share with any hit is near 2.8%.
AHR activator – activates the human aryl hydrocarbon receptor; P35869; 320,000 tested, 2.5% active; activation, % at 5 µM; AID 2796; AHR-responsive luciferase reporter cells, luminescence; in the data active means activation above about 47%;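 further: 0% = vehicle wells and 100% = reference agonist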
Target sequence (P35869 whole entry, looked up): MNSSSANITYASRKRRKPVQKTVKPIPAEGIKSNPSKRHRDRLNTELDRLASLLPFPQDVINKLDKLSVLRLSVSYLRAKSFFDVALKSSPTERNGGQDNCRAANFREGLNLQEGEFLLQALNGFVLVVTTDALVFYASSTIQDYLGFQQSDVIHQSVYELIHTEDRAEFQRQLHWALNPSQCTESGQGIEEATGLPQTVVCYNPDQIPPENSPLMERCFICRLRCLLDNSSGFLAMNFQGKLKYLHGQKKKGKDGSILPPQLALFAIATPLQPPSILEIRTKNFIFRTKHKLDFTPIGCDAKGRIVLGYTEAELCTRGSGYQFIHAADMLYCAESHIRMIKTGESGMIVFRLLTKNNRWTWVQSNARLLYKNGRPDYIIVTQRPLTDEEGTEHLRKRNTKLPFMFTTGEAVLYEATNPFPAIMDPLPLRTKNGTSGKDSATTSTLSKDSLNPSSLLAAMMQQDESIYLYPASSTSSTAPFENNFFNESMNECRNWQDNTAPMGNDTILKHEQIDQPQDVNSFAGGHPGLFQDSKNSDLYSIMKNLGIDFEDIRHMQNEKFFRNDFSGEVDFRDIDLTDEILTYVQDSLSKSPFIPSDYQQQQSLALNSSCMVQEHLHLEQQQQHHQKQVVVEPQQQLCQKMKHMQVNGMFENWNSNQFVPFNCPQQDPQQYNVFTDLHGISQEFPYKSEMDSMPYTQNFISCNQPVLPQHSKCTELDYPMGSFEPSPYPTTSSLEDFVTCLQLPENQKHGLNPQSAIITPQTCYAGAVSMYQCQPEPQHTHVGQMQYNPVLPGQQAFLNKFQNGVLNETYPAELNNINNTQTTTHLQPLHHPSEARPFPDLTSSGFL
HIF activator – HIF pathway transcriptional activation. U2OS HRE-luciferase reporter, luminescence; normalized: DMSO 0%, desferrioxamine 100%. activation, % at 7.5 µM (by protocol). 300,000 tested, 0.32% active;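 active means mean activation of at least 10% of the iron chelator positive control signal, with at least half of replicates also reaching 10%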
Platelet DG rel – modulates dense granule release in human platelets. human platelet-rich plasma, SFLLRN dense granule ATP release, luminescence. inhibition, %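 (compounds screened at 7.5 µM in platelet-rich plasma)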. 300,000 tested, 0.22% active. AID 1663;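 active means mean replicate score, as percent of positive control, at or above 50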
p-CIP stab down – p/CIP protein destabilization | F442A p/CIP-EGFP cells, EGFP fluorescence, 16 h | decrease of EGFP signal, % at 10 µM | 290,000 tested, 0.01% active;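 active means EGFP signal decrease of at least 30% at 10 µM or well 3 SD below plate mean, unless failing retest; inactive means the rest, including hits failing retest or dose response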
PolyA inh – blocks polyadenylation in yeast reporter cells; S. cerevisiae SKY197-pL101 polyadenylation reporter, beta-gal luminescence; efflux-impaired pdr1/pdr3 knockout yeast; score 100 = 6 SD above DMSO; activity score, % at 12 µM; 300,000 tested, 0.02% active;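 active means lowest replicate activity score at least 50, where 100 means six control SD above control mean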;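 further: yeast exposed to compound for 9 h at 30 °C; higher score means more reporter readthrough which indicates perturbed polyadenylation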
An asterisk follows results filed as active; u = inconclusive; x = not tested or not shown.

SMILES	AHR activator	HIF activator	Platelet DG rel	p-CIP stab down	PolyA inh
CCC(C)(C)c1nnc(NC(=O)C2CCN(C(=O)c3ccco3)CC2)s1	4	27*	1	-2	4
O=c1cc(-c2cccc(F)c2)[nH]c2ccccc12	61*	1	-2	-2	-8
Cc1ccc(S(=O)(=O)N2CCN(C(=O)CCC(=O)NCc3cccc(C(F)(F)F)c3)CC2)cc1	1	0	-4	x	-6
COc1ccccc1/C=C/C(=O)N1CCC(c2ccccc2)C1 (centres undefined)	66*	2	-4	-2	-10
O=C(Nc1ccccc1O)c1ccc(Cl)cc1	66*	9	-1	-3	9
Cc1ccc(O)c(-c2cc3ccccc3[nH]2)c1	49*	2	5	6	-17
CCOC(=O)c1ccc(N2C=C(C(=O)OC)C(c3cccc(O)c3)C(C(=O)OC)=C2)cc1	-1	-1	-3	-11	1
Cc1ccc(-c2nc3cccnc3s2)cc1NS(=O)(=O)c1cccs1	59*	1	-10	-2	-5
CS(=O)(=O)c1ccc(-c2cccc(NC(=O)COc3ccc(Cl)cc3)c2)nn1	9	1	7	7	-15
O=S(=O)(c1ccc(F)cc1)N1CCN(Cc2ccccn2)CC1	-1	0	2	-8	-16
COc1ccc(C(=O)Nc2ccccc2C(=O)N/N=C/c2cccc3ccccc23)cc1	26	2	92*	-8	-1
CCOc1cc(/C=C(/NC(C)=O)C(=O)O)cc(Cl)c1OCc1ccc(Br)cc1	-1	0	-1	-10	5
Cc1ccc2nc(SCc3nnc(-c4ccccc4Br)o3)[nH]c2c1	52*	0	25	-3	-13
O=C1Nc2ccc(Br)cc2C12NNc1ccccc1O2 (centres undefined)	60*	0	-4	-16	-23
O=C(N/N=C/c1cc(Br)ccc1O)Nc1ccccc1	51*	2	-4	-7	7
CCN(CC)S(=O)(=O)c1ccc(N/N=C/c2cc(OC)c(OC)cc2OC)nc1	19	0	0	0	24
CCOCCCn1c(SCC(=O)NCc2ccc3c(c2)OCO3)nc2ccccc2c1=O	70*	0	8	5	10
Cc1cccc(OCCOC(=O)c2c(-c3ccccc3)noc2C)c1	1	3	3	6	-8
CCOc1ccc(NC(=S)Nc2cccc3ccccc23)cc1	66*	4	22	-11	3
Cc1sc(NC(=O)c2c(F)cccc2F)nc1-c1ccccc1	65*	-3	4	-2	1
CC(Oc1ccc(Br)cc1)C(=O)N(C)CC(=O)Nc1ccc(N2CCOCC2)cc1 (centres undefined)	0	0	5	x	1
COC(=O)/C(C#N)=C/c1c(N2CCN(Cc3ccc4c(c3)OCO4)CC2)nc2c(C)cccn2c1=O	0	410*	4	-18	8
COc1cc(NC(=O)CCc2nnc3ccc(N4CCCCC4)nn23)cc(OC)c1OC	4	0	-2	-4	-11
COc1ccc(C(=O)NNC(=O)c2ccccn2)cc1	-7	-3	77*	-2	-4
COC(=O)c1c(C)oc2ccc(OC(=O)N3CCOCC3)cc12	29	1	4	-3	22
SMILES	AHR activator	HIF activator	Platelet DG rel	p-CIP stab down	PolyA inh
CC(=O)c1nc2ccccc2n1CCc1ccccc1	55*	-1	4	0	3
CCS(=O)(=O)c1ccc(-c2cccc(NC(=O)COc3ccccc3)c2)nn1	0	60*	-12	-3	12
COCc1nnc(NC(=O)CCS(=O)(=O)c2ccccc2)s1	2	-1	3	-24	-12
CSc1ccc(CN(C)CC(=O)NC(C)c2ccccc2)cc1 (centres undefined)	0	-1	-21	-1	-3
Cc1cc(NC(=O)CCCS(=O)(=O)c2nc(-c3cccs3)cc(C(F)(F)F)n2)no1	3	13*	14	4	-29
O=C(O)c1ccccc1S(=O)(=O)CC(=O)N1CCCCC1	0	-1	-4	-12	u
Cc1c(-c2nc(-c3ccncc3)no2)cccc1[N+](=O)[O-]	65*	1	7	-9	-19
O=C(/C=C/c1ccc(Cl)c([N+](=O)[O-])c1)NCc1cccnc1	60*	0	3	x	2
CC(C)(C)c1cc[n+](-c2[nH]c(=O)sc2/C=N/N=C(\[O-])c2cccnc2)cc1	2	0	0	-6	-2
Cn1c2ccccc2c2cc(C(=O)OCC(=O)N3CC(=O)Nc4ccccc43)sc21	31	0	7	-2	4
CN(C)C(=O)/C(=C/c1cn(-c2ccccc2)nc1-c1cccc([N+](=O)[O-])c1)NC(=O)c1ccccc1	8	0	-1	-5	1
CC(=O)Nc1nc(-c2ccc3c(c2)OCO3)cs1	42	3	13	-8	-6
CSCC(C)N1CCC(n2nccc2NC(=O)CCCc2ccccc2)CC1 (centres undefined)	1	0	8	1	8
Cc1ccc(S(=O)(=O)N2CCCCC2)cc1C(=O)OC1CCCCC1=O (centres undefined)	3	1	6	x	-16
COc1ccc(CNC(=O)CN(CC2CCCO2)C(=O)CNS(=O)(=O)c2ccc(C)cc2)cc1 (centres undefined)	-4	27*	13	-1	8
Cc1ccc(C(=O)Nc2cccnc2)cc1S(=O)(=O)N1CCCC1	54*	1	-12	7	22
OCCC1CN(Cc2ccc3c(c2)CCO3)CCN1Cc1ccc(F)cc1 (centres undefined)	2	0	0	-13	-4
CCOc1ccccc1NC(=O)c1ccc(C(=O)Nc2ccccc2OCC)nc1	72*	-1	-1	2	13
Cc1ncc(CN2CCC(C(=O)Nc3ccc(Oc4cccnc4)cc3)CC2)cn1	1	2	16	0	0
COC(=O)Nc1nnc(-c2ccncc2)s1	14	0	-3	-10	15
O=C(CCc1nc2ccccc2s1)Nc1ccccc1	-6	0	-1	2	0
CC(C)OC(=O)c1cccnc1SCC(=O)N(C)c1ccccc1	0	0	-4	4	-23
COc1ccc(N(CC(=O)Nc2ccc3c(c2)OCO3)S(=O)(=O)c2ccccc2)cc1OC	50*	-1	-1	1	-10
COc1nc(-c2ccccc2)ccc1-c1noc(-c2cccs2)n1	52*	5	-3	x	-4
COc1cc(OC)cc(-c2nc3cc(C)ccc3o2)c1	58*	2	10	-8	-27
COc1ccccc1NC(=O)c1cc(C(=O)Nc2ccccc2OC)cc([N+](=O)[O-])c1	8	0	-1	-1	-2
COc1ccc(S(=O)(=O)N(C)CC(=O)Nc2ccc3c(c2)OCO3)cc1OC	6	0	71*	-4	-2
Cc1cccc(C(=O)Nc2ccccc2C(=O)NCc2ccco2)c1	-6	0	-2	-14	-22
CC(COc1ccccc1)N1CCC(CO)(Cc2ccccc2)CC1 (centres undefined)	-2	-1	-15	-4	7

Source: PubChem (several laboratories)
